Screens (PubChem BioAssay)
Shown are actives, neighbours in structure and some others; about 2.4% of the full set was active somewhere.
MITF TRPM1 HTS: activators of MITF-driven TRPM1 promoter activity in SK-MEL-5 cells. activation, % at 12.5 µM. SK-MEL-5 TRPM1-promoter luciferase, 24 h; % of positive control, neutral wells = 0. 300,000 tested, 0.75% active;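 active = mean activation of at least 80% with every replicate also reaching 80%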;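 note: 0% = neutral control wells and 100% = parthenolide positive control wells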
GSIS activator: GLuc luminescence reporter in INS-1E cells, primary screen for activators of glucose-dependent secretion of insulin; 370,000 tested, 0.61% active; activation, % at 16.6 µM; AID 743287; INS-1E GLuc reporter insulin secretion, 2-3 h;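 active = lowest replicate activation of at least 40%, so every replicate reaches that level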;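 note: 0% = median of neutral control wells and 100% = median of IBMX positive control wells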
miR122 inh: inhibitors of miR-122 in Huh7 cells; Huh7 miR-122 Renilla luciferase sensor, 48 h; neutral wells = 0, positive control = 100; AID 602342; activation (reporter increase), % at 12.5 µM; 340,000 tested, 0.3% active;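 active = mean replicate activation score at least 90 and every replicate individually at or above 90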;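 note: higher luciferase means less miR-122 activity so hits act as miR-122 inhibitors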
Wnt bcat act: activators of Wnt/beta-catenin signaling | Wnt/beta-catenin reporter cell assay, activator, plate reader | activation, % at 9.35 µM | 300,000 tested, 1.2% active | AID 743398; in the data active = activation above about 30%, passing the limit was not always enough;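 note: 0% = neutral control wells and 100% = positive control wells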
Dyrk1A ADPGlo: Dyrk1A (rat) kinase inhibition; Q63470; ADP-Glo luminescence, NFATc1 peptide; inhibition, % at 12.5 µM; 310,000 tested, 0.43% active; AID 504441;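 note: plate controls were vehicle with enzyme for no effect and no enzyme for full effect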
NSD2 HMT inh: inhibitors of human histone methyltransferase NSD2; NSD2 peptide methylation, AlphaScreen, 120 min; 310,000 tested, 0.54% active; O96028; inhibition, % at 12.5 µM
Numbers without * were called inactive; nt = not tested or not shown; [ ] = remark or other dose. Cut-off read from the data, not from the text of the source, unless noted: active = inhibition above about 50%; inactive = the rest.

SMILES	MITF TRPM1 HTS	GSIS activator	miR122 inh	Wnt bcat act	Dyrk1A ADPGlo	NSD2 HMT inh
COc1cccc(-c2ccc([C@H]3[C@H](CO)N4C(=O)CN(C(=O)c5ccncc5)C[C@@H]34)cc2)c1	nt	10.2	nt	nt	nt	nt
COc1cc(C)c(S(=O)(=O)NOCc2ccc([N+](=O)[O-])cc2)c(C)c1C	nt	2.4	322.6*	0.3	2.7	-1.8
O=C(C[C@H]1C=C[C@@H](NC(=O)c2cccnc2)[C@@H](CO)O1)NCc1ccc(Cl)c(Cl)c1	nt	-6.8	2.0[16.7 µM]	nt	nt	nt
Cc1cc(C(=O)CN2C(=O)NC3(CCCCC3)C2=O)c(C)n1Cc1ccc2c(c1)OCO2	31.9	nt	-4.3	nt	1.1	-1.0
COc1ccc(NS(=O)(=O)c2cc(NC(=O)c3ccc(=O)[nH]c3)ccc2C)cc1	-0.7	-10.2	99.6*	2.5	nt	0.3
Cc1ccc(N=Cc2sc(O)c3ccccc23)cc1	nt	nt	4.2	84.1*	2.4	-3.7
C[C@@H]1CCCCO[C@H](CN(C)Cc2ccccc2)[C@@H](C)CN([C@@H](C)CO)C(=O)c2cc(NS(C)(=O)=O)ccc2O1	nt	2.8	0.1[16.7 µM]	nt	nt	nt
CC(=O)CSc1nc2c(c(=O)[nH]c(=O)n2C)n1Cc1ccccc1Cl	nt	59.3*	-9.0	-1.0	1.3	-0.7
CCOc1ccc(-n2nnnc2-c2nc3ccccc3s2)cc1	-18.8	90.0*	nt	-5.3	4.0	0.1
C[C@@H]1CN([C@H](C)CO)C(=O)c2cc(NC(=O)Cn3cnnn3)ccc2O[C@H]1CN(C)Cc1ccc(C(F)(F)F)cc1	nt	2.2	-6.7[16.7 µM]	nt	nt	nt
CCOC(=O)c1sc(=NC(=O)c2ccc(OC)c(OC)c2)n(C)c1C	68.1	5.8	-7.9	12.5	-4.3	nt
CCCNC(=O)N1CC2(CN(C(C)=O)C2)c2c(n(C)c3cc(OC)ccc23)[C@@H]1CO	nt	49.6	nt	nt	nt	nt
CC(C)Sc1nc2c(c(=O)[nH]c(=O)n2C)n1Cc1ccc(Cl)cc1	nt	77.0*	-5.2	3.6	-7.2	1.0
CS(=O)(=O)N(CC(=O)Nc1cccc(F)c1)c1cccc([N+](=O)[O-])c1	nt	nt	276.8*	3.8	-1.9	1.8
O=C1OC(Nc2ncccn2)c2ccccc21 (stereo not drawn)	-8.6	8.0	-0.4	nt	-0.2	-5.9
O=C(Nc1nnc([C@@H]2C[C@H](O)[C@@H](CO)O2)s1)Nc1ccccc1F	nt	-9.0	0.3	39.1*	nt	-3.6
Cc1nc(N)sc1C(=O)Nc1ccccc1	nt	19.6	2.9	1.1	-2.2	-0.6
COC(=O)c1ccc(-c2cc3onc(-c4ccccc4)c3c(=O)n2C)cc1	38.5	-3.5	-1.1	30.7*	-2.7	nt
C=C[C@@]1(C)CC(=O)[C@]2(O)[C@@]3(C)[C@@H](O)CCC(C)(C)[C@@H]3[C@H](OC(C)=O)[C@H](O)[C@@]2(C)O1	nt	84.7*	-9.8	-1.3	-2.7	nt
Cc1cc(C(=O)CN2C(=O)NC3(CCCCC3C)C2=O)c(C)n1Cc1cccs1 (stereo not drawn)	91.8*	-7.4	2.7	65.5*	2.1	1.3
Cc1ccc(-n2nc3ccc(N)cc3n2)cc1C	-20.1	nt	1.4	31.0*	1.0	3.4
O=C(NC1CCCCC1)c1cc(-c2ccccc2Cl)on1	109.7*	3.8	-7.6	23.4	3.7	-2.0
C[C@H]1CN([C@@H](C)CO)C(=O)Cc2cc(NC(=O)Nc3ccc(F)cc3)ccc2O[C@H]1CN(C)S(=O)(=O)c1ccc(Cl)cc1	nt	-19.2	2.7[16.7 µM]	nt	nt	nt
Cc1c(C)c2c(OCC(=O)O)cc3c(c2oc1=O)CCC(C)(C)O3	5.5	248.3*	nt	-0.9	-3.8	-1.3
Cc1nn(-c2ccccc2)c2c1C(O)CC(C)(C)C2 (stereo not drawn)	-6.2	67.0*	8.0	0.1	5.1	-1.2
SMILES	MITF TRPM1 HTS	GSIS activator	miR122 inh	Wnt bcat act	Dyrk1A ADPGlo	NSD2 HMT inh
O=C(NC1CCN(Cc2ccccc2)CC1)c1ccc(Cn2c(=S)[nH]c3ccc(N4CCOCC4)cc3c2=O)cc1	81.1*	-1.4	-12.0	13.0	nt	-4.8
Cc1ccccc1OCC(=O)Nc1cccc(N(C)S(C)(=O)=O)c1	24.0	6.1	3.9	-1.5	-3.9	-5.8
Nc1c(C(=O)Nc2ccc3c(c2)OCCO3)nnn1Cc1cccc(Cl)c1	100.9*	1.7	nt	47.2*	14.4	-0.3
CC(C)(C)OC(=O)N1CCCN(C(=O)c2ccc(Cl)cc2)CC1	3.3	191.8*	nt	5.5	-1.1	0.2
O=C(/C=C/c1ccco1)c1cccnc1	-5.9	-4.7	nt	0.0	-3.6	27.6
CCC1CCCCN1C(=O)CSc1nnc(-c2ccco2)o1 (stereo not drawn)	47.3	nt	-18.0	47.4*	-2.3	-1.4
COc1c(O)cc2oc(-c3ccc(O)cc3)cc(=O)c2c1O	41.0	-13.2	-7.1	39.5*	30.3	nt
CC(O)CSc1nc2c(c(=O)[nH]c(=O)n2C)n1Cc1ccccc1Cl (stereo not drawn)	1.0	21.8	-10.4	-1.8	0.7	-0.4
